Test systems include T-47D breast; BT-549 breast; MDA-MB-435 melanoma; SW-620 colon; MCF7 breast; HCT-116 colon; KM12 colon; HCC-2998 colon.
Assay in all cases: NCI-60 one-dose screen, 48 h (100 = growth as untreated, 0 = no growth, -100 = all killed)
Settings in all cases: 10 µM unless noted

The panel holds about 83,000 compounds, 20% with a hit somewhere; the sample as a whole holds those more often.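 Plates (96-well) were seeded with cells, treated with compound at one concentration, and incubated for 48 hours before percent growth was determined.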 Values without a mark were called inactive. Activity calls are given as the source filed them. Rule for the calls: active = growth percent below 10; inactive = the rest.

As to `c1ccc(C2NCCNC2c2ccccc2)cc1` (stereo not drawn), the growth in the assay with T-47D breast was 104%; in the assay with BT-549 breast, 103%; in the assay with MDA-MB-435 melanoma it was 102%; with SW-620 colon it was 101%; in the assay on MCF7 breast, 103%; in the assay with HCT-116 colon, 104%. In the assay on KM12 colon, the growth was 110%.

As for `O=[N+]([O-])c1ccc(N2CCN(Cc3ccccc3)CC2)c2c1no[n+]2[O-]`, the growth is 57.5% in the assay with T-47D breast; -25.5% (active) in the assay with BT-549 breast; -28.9% (active) in the assay on MDA-MB-435 melanoma; -68.2% (active) with SW-620 colon; 7.84% (active) in the assay with MCF7 breast; -14.4% (active) in the assay on HCC-2998 colon. Besides, in the assay with KM12 colon, the growth is -52.2% (active).

`CCCCCC[C@@H](O)C/C=C\CCCCCCCC(=O)OCCOC`: the growth is 94.3% with T-47D breast; 99% in the assay on BT-549 breast; 110% in the assay on MDA-MB-435 melanoma; 102% in the assay on SW-620 colon; 100% with MCF7 breast; 89.2% with HCT-116 colon. In the assay with KM12 colon, the growth was 102%.

Regarding `NC1=C(Br)C(=O)c2ncccc2C1=O`, the growth with T-47D breast is 15.3%; in the assay with BT-549 breast it was -81.2% (active); in the assay on MDA-MB-435 melanoma, -96.2% (active); with SW-620 colon it was -88.4% (active); with MCF7 breast, -57.2% (active); in the assay on HCC-2998 colon it was 26.9%. The growth in the assay with KM12 colon was 24.5%.

Turning to `NC(=Nc1nc(-c2ccccn2)cc2ccccc12)c1ccccn1`, the growth in the assay with T-47D breast is 16.4%; in the assay on BT-549 breast, 23.3%; in the assay with MDA-MB-435 melanoma, 22.9%; in the assay with SW-620 colon it was 11.8%; in the assay on MCF7 breast, 9.19% (active); in the assay with HCT-116 colon, 5.82% (active). Also, in the assay on KM12 colon, the growth was 16%.

As to `O=C(Nc1cccc(C(F)(F)F)c1)Oc1ccc(Cl)c2cccnc12`, the growth is 22% with T-47D breast; 37.5% in the assay with BT-549 breast; 28% with MDA-MB-435 melanoma; 12.8% in the assay on SW-620 colon; 61.1% in the assay with MCF7 breast; 92.7% in the assay on HCC-2998 colon. Further, in the assay with KM12 colon, the growth was 25.4%.

As for `Oc1ccc(Nc2ccc3ccccc3c2)cc1`, the growth in the assay on T-47D breast is 52.6%; with BT-549 breast it was 74.3%; in the assay with MDA-MB-435 melanoma it was 51.3%; in the assay on SW-620 colon it was 66.2%; in the assay with MCF7 breast, 64.7%; in the assay with HCT-116 colon, 70.8%. Further, the growth with KM12 colon is 35.6%.

As to `CCOc1ccc(Nc2nc3c(s2)C(=O)c2ccccc2C3=O)cc1`, the growth was 59% with T-47D breast; 87.4% with BT-549 breast; -80.2% (active) in the assay on MDA-MB-435 melanoma; 70% in the assay on SW-620 colon; 42.9% in the assay with MCF7 breast; 118% in the assay on HCC-2998 colon. For the same compound, the growth in the assay with KM12 colon was 81.4%.

Turning to `CC1(C)CCCC2=C1C(=O)N(SC(Cl)(Cl)Cl)C2=O`, the growth with T-47D breast was 66.9%; in the assay on BT-549 breast it was 95.8%; with MDA-MB-435 melanoma, 92.1%; in the assay on SW-620 colon, 88%; in the assay with MCF7 breast, 67.3%; in the assay with HCC-2998 colon it was 96.5%. The growth in the assay on KM12 colon is 101%.

Regarding `O=C1C=CC(=O)N1c1cccc2c1CCCC2`, the growth in the assay with T-47D breast was 86.5%; with BT-549 breast, 112%; in the assay with MDA-MB-435 melanoma, 88.5%; in the assay with SW-620 colon it was 99.6%; in the assay with MCF7 breast, 88.3%; with HCC-2998 colon it was 118%. Also, the growth in the assay with KM12 colon is 109%.

For the compound `COC1CC(C)C(OC)c2cc(O)cc(c2O)NC(=O)/C(C)=C/C=C\C(C)C(OC(N)=O)/C(C)=C\C(C)C1OC` (stereo not drawn), the growth with T-47D breast was 1.33% (active); in the assay on BT-549 breast, -44.8% (active); with MDA-MB-435 melanoma it was 12.7%; in the assay on SW-620 colon it was 2.74% (active); with MCF7 breast, 20.8%; in the assay on HCC-2998 colon it was -11.6% (active). Besides, the growth in the assay with KM12 colon is -46.4% (active).

Turning to `Oc1ccc(Br)cc1Sc1cc(Br)ccc1O`, the growth with T-47D breast was 17.7%; in the assay with BT-549 breast, 43.8%; in the assay with MDA-MB-435 melanoma, 56.7%; in the assay with SW-620 colon, 64.1%; in the assay on MCF7 breast it was 59.2%; in the assay with HCC-2998 colon it was 91.7%. Moreover, in the assay with KM12 colon, the growth was 92.9%.

Consider `CC/C(=C(/CC)c1ccc(O)cc1)c1ccc(O)cc1`, for which the growth was 72.4% in the assay on T-47D breast; 64.3% in the assay on BT-549 breast; -18.7% (active) in the assay on MDA-MB-435 melanoma; 44.6% with SW-620 colon; 26.2% in the assay on MCF7 breast; 70.2% in the assay on HCC-2998 colon. The growth in the assay on KM12 colon is 44.1%.

Consider `CCCCCCCCCCCCCCCC[N+]1(C)CCCC1c1cccnc1` (stereo not drawn), for which the growth in the assay on T-47D breast is 45.2%; in the assay with BT-549 breast, -6.27% (active); in the assay with MDA-MB-435 melanoma it was 63.9%; in the assay with SW-620 colon it was 53.2%; in the assay with MCF7 breast, 41%; with HCC-2998 colon, 19.8%. Further, the growth in the assay with KM12 colon is 41.7%.

As to `CC1C(c2ccccc2)OCCN1C(=S)Nc1ccc(S(=O)(=O)N2CCCCC2)cc1` (stereo not drawn), the growth in the assay with T-47D breast is 96.9%; in the assay on BT-549 breast it was 97.6%; in the assay with MDA-MB-435 melanoma, 89.4%; with SW-620 colon, 87.6%; with MCF7 breast, 91.3%; with HCT-116 colon, 91.8%. Further, the growth in the assay on KM12 colon was 92.1%.

As for `NC(=S)N/N=C/c1ncccc1O`, the growth in the assay on T-47D breast is 25.2%; in the assay with BT-549 breast it was 35.4%; in the assay on MDA-MB-435 melanoma, 29.6%; in the assay with SW-620 colon, 35%; in the assay with MCF7 breast, 6.89% (active); in the assay on HCT-116 colon it was 5.32% (active). In the assay on KM12 colon, the growth was 25.9%.

As to `C/C=C/c1cc2c(c(=O)o1)C(=O)[C@@H](O)[C@H](C)O2`, the growth in the assay on T-47D breast is 20.4%; with BT-549 breast, 18.2%; in the assay with MDA-MB-435 melanoma it was 65.6%; in the assay with SW-620 colon, 19.5%; in the assay with MCF7 breast, 26.1%; with HCC-2998 colon it was 79.5%. In addition, the growth with KM12 colon is 42.2%.

As for `CC(C)=C1C=C2CC[C@@H]3[C@](C)(CCC[C@@]3(C)C(=O)O)[C@H]2CC1`, the growth with T-47D breast is 97.6%; in the assay with BT-549 breast, 126%; in the assay on MDA-MB-435 melanoma, 101%; in the assay with SW-620 colon, 102%; with MCF7 breast, 95.9%; in the assay with HCT-116 colon, 107%. Moreover, the growth in the assay on KM12 colon was 101%.

As for `N#Cc1c2ccccc2nc2ccccc12`, the growth is 101% in the assay on T-47D breast; 114% with BT-549 breast; 103% with MDA-MB-435 melanoma; 98.4% in the assay on SW-620 colon; 101% with MCF7 breast; 105% in the assay with HCT-116 colon. Besides, the growth with KM12 colon was 108%.

The values are drawn from PubChem BioAssay (NCI).
